“And” between values parts separate entries of the source, which are not always exact repeats. Identical values can stand only once. Results filed as inconclusive are left out. The source made the active and inactive calls. Unless noted, calls follow the shape of the dose curve; as a rule, active = well fitted curve in the direction sought with a large enough effect; inconclusive = small, poorly fitted or top-dose-only effect, or another doubt; inactive = no such curve, though single readings can be large; an effect the other way counts as inactive or inconclusive.

Assay [1] can be described thus: Cell Viability - Jurkat (AID 426;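 active = dose-dependent loss of cell ATP signal giving a full or clear fitted curve, ranked by lower potency value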; also: potency is read from the fitted curve at half-maximal effect). The following applies: qHTS. Summed up:
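Jurkat (Clone E6-1) cells, 5000/well in complete medium, exposed to compounds for 40 hr at 37C; intracellular ATP measured by CellTiter-Glo luminescence after 20 min at room temperature. AC50 from Hill fits.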

For assay [2], the target named is Mitogen-activated protein kinase 10 (Mus musculus) (UniProt Q61831). As to the kind of experiment: JNK3 AlphaScreen Assay (AID 530; active = well fitted curve in either direction with a large enough effect, not every such curve was filed as active;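 also: kinase came from lysate of stimulated human HepG2 cells; signal reports phosphorylation of biotinylated GST-cJun 1-79 at Ser73 with 10 µM ATP; % is scaled to controls: 0 for no effect and ±100 for the full control effect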). The following applies: JNK3 lysate, c-Jun phosphorylation; series mostly up to 57.1 µM. Summed up: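 Pre-activated (IL-1β/TNFα) JNK3 in HepG2 lysates phosphorylates biotin-GST-cJun(1-79), 10 uM ATP; anti-phospho-cJun(Ser73) AlphaScreen read at room temperature, pH 7.6 Tris buffer. Compounds pre-incubated 15 min as titrations.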
A general note: Bead proximity is the source of the signal in Alpha formats.

The nature of assay [3]: MultiTox-Fluor Cytotoxicity Assay - LYMP1-002 - Dead Cells (AID 960).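 Also: 0% = DMSO and 100% = tetraoctylammonium bromide; nearly all actives have a fitted effect of over 60% in size.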 Particulars: LYMP1-002 lymphoblastoid cells, dead-cell protease fluorescence; series mostly up to 46.1 µM. Summed up: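 Human lymphoblastoid LYMP1-002 cells, 2500/well, treated 16 h at 37 C; dead-cell protease cleavage of bis-AAF-R110 read by fluorescence (485/520); normalized to DMSO and 15 uM tetraoctylammonium bromide; AC50 from Hill fit.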

The nature of assay [4]: Cell Viability - LYMP2-024 (AID 988).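 Also: plate controls were DMSO only for no effect and 92 µM tetraoctylammonium bromide for full effect; nearly all actives have a fitted effect of over 60% in size.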 The following applies: LYMP2-024 lymphoblastoid cell viability; series mostly up to 92.2 µM. Summed up: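 Human lymphoblastoid LYMP2-024 cells (2500/well) rested 5 hr, then treated with compound for 24 hr at 37 C in complete medium. Viability was measured as intracellular ATP by CellTiter-Glo luminescence. AC50 values came from Hill-equation fits.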

For assay [5], the target named is Estrogen receptor (Homo sapiens) (UniProt P03372). As to the kind of experiment: qHTS assay for small molecule antagonists of estrogen receptor alpha signaling (AID 588513; active = well fitted curve in the direction sought with a large enough effect in the signal ratio, with a control signal flat, not every such curve was filed as active; the % refers to the signal ratio; also: % is scaled to controls: 0 for no effect and ±100 for the full control effect). Particulars: ER-alpha-UAS-bla HEK293, beta-lactamase ratio, antagonist mode; series mostly up to 76.9 µM. Summed up:
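ER-alpha-UAS-bla GripTite HEK 293 cells in 2% charcoal/dextran-treated FBS medium; compounds titrated (1:2, duplicate), then stimulated with 0.5 nM 17-beta-estradiol for 18 h at 37C. CCF4 beta-lactamase fluorescence; Hill-fit IC50 and efficacy.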
Background: In qHTS, concentration-response curves come from the screen itself.

Assay [6] concerns the target Bile acid receptor (Homo sapiens) (UniProt Q96RI1). As to the kind of experiment: qHTS assay for small molecule agonists of farnesoid X receptor signaling (AID 588527; calls by dose curve;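 also: 0% = vehicle basal and 100% = reference agonist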). Particulars: HEK293T FXR-UAS-bla, beta-lactamase ratio, 16 h; stronger effect = higher value. Summed up:
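Read-out: beta-lactamase reporter fluorescence with CCF4 substrate in GeneBLAzer FXR-UAS-bla HEK293T cells, after 16 h compound exposure at 37 C. Response scaled between DMSO basal (0%) and chenodeoxycholic acid at 100 uM (100%).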

The nature of assay [7]: qHTS assay for small molecule antagonists of peroxisome proliferator-activated receptor delta signaling (AID 588535; active = well fitted inhibition curve with a large enough effect in the signal ratio, with a control signal flat, not every such curve was filed as active; the % refers to the signal ratio;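 as to max response: cells co-treated with a PPAR-delta agonist as stimulator during compound exposure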). Particulars: HEK293T PPARd-UAS-bla, beta-lactamase FRET ratio, 18 h; 460 nm channel. Summed up:
(§1)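 Antagonist-mode beta-lactamase reporter (GeneBLAzer PPAR-delta-UAS-bla) in HEK293T cells, 2% charcoal/dextran FBS, 4000 cells/well. Compound titrations, 18 h at 37 C; CCF4 ratio read, IC50 and efficacy from Hill fits.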

Assay [8] has as its target Peroxisome proliferator-activated receptor delta (Homo sapiens) (UniProt Q03181). Described as above. Particulars: HEK293T PPARd-UAS-bla, beta-lactamase FRET ratio, 18 h; series mostly up to 76.7 µM. Summed up: as §1
For assay [9], the target named is Peroxisome proliferator-activated receptor gamma (Homo sapiens) (UniProt P37231). The assay can be described thus: qHTS assay for small molecule agonists of peroxisome proliferator-activated receptor gamma signaling (AID 588536; active = well fitted curve in the direction sought with a large enough effect in the signal ratio, with a control signal flat, not every such curve was filed as active; the % refers to the signal ratio;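 also: 0% = DMSO basal wells and 100% = rosiglitazone at 2 µM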). Particulars: HEK293 PPARg-UAS-bla, beta-lactamase ratio, 16 h, percent of rosiglitazone response, DMSO as zero; series mostly up to 76.7 µM. Summed up:
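Test agents, titrated, stimulated HEK293 UAS-bla cells overnight (16 h, 37 C). Substrate CCF4 was then added for two hours at room temperature before fluorescence reading.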

For assay [10] the target is unchanged. The assay can be described thus: qHTS assay for small molecule antagonists of peroxisome proliferator-activated receptor gamma signaling (AID 588537; active = well fitted inhibition curve with a large enough effect in the signal ratio, with a control signal flat, not every such curve was filed as active; the % refers to the signal ratio;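 also: reporter cells co-stimulated with 50 nM rosiglitazone agonist during compound treatment; % of control where 0% means no effect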). Particulars: HEK293 PPARg-UAS-bla, beta-lactamase ratio, antagonist mode; series mostly up to 76.8 µM. Summed up:
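PPARγ-UAS-bla HEK293 cells (3000/well) in 1% charcoal/dextran-stripped FBS are treated with compound, then stimulated with 50 nM rosiglitazone for 16 h at 37 °C. Read-out is CCF4 β-lactamase fluorescence after 2 h at RT. IC50 comes from Hill fits normalised to rosiglitazone and DMSO.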

A short description of assay [11]: qHTS assay for small molecule agonists of the antioxidant response element (ARE) signaling pathway (AID 651741; active = well fitted activation curve with a large enough effect in the signal ratio; the % refers to the signal ratio; also: % of control where 0% means no effect). The following applies: HepG2 ARE-bla reporter, beta-lactamase FRET ratio, 16 h; series mostly up to 96 µM. Summed up: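 CellSensor ARE-bla HepG2 cells (2,000/well) carrying ARE-driven beta-lactamase, exposed 16 h at 37 C. LiveBLAzer B/G FRET substrate added for 2 h at room temperature; fluorescence intensity read.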

A short description of assay [12]: qHTS assay for small molecule activators of the nuclear factor-kappa B (NF-kB) signaling pathway (AID 651749; active = well fitted activation curve with a large enough effect in the signal ratio; the % refers to the signal ratio; also: % of control where 0% means no effect). Particulars: NF-kB-bla ME-180 cells, beta-lactamase FRET ratio, 16 h; stronger effect = higher value. Summed up:
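NF-kB-bla ME-180 cells carrying a beta-lactamase reporter under an NF-kB response element, 2,000 cells/well, exposed to compound for 16 hr at 37C; FRET-based beta-lactamase fluorescence read-out of pathway activation.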

Assay [13] can be described thus: qHTS assay for small molecule disruptors of the mitochondrial membrane potential - 5 hr assay (AID 651755; calls by dose curve; also: % is scaled to controls: 0 for no effect and ±100 for the full control effect; nearly all actives have a fitted effect of over 40% in size). Particulars: JC-1-type ratio dye; series mostly up to 92.2 µM. Summed up:
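HepG2 cells (2,000/well), attached overnight, exposed to compound 5 hr at 37C, then Mito-MPS dye 30 min. Fluorescence read for monomers (490/535 nm) and aggregates (540/590 nm).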

Assay [14] is described as follows: Cell Viability - NIH 3T3 (AID 541).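 Also: plate controls were DMSO alone for no effect and tamoxifen positive control for full effect; nearly all actives have a fitted effect of over 25% in size.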 Particulars: NIH 3T3 cell viability, qHTS; activity change, negative = cytotoxicity: at 92.2 µM (top of the series). Summed up: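 Mouse NIH 3T3 fibroblasts, 1000 cells/well, rested 5 hr at 37 °C, then exposed to compound for 40 hr at 37 °C in complete medium. Viability read as intracellular ATP by CellTiter-Glo luminescence; AC50 from Hill-equation fits of concentration-response data.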

The target in assay [15] is Glucocorticoid receptor (Homo sapiens) (UniProt P04150). As to the kind of experiment: qHTS assay for small molecule agonists of glucocorticoid receptor signaling (AID 588532; active = well fitted curve in the direction sought with a large enough effect in the signal ratio, with a control signal flat; the % refers to the signal ratio;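 also: 100% = dexamethasone at 0.1 µM and 0% = DMSO only wells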). Particulars: HeLa MMTV-bla, beta-lactamase ratio, agonist, 18 h; stronger effect = higher value; percent of dexamethasone control, DMSO zero. Summed up:
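Cells were plated and rested 3-5 h at 37 C, compounds were added in titration and incubated 18 h, then CCF4 substrate was loaded for 2 h at RT before reading blue/green fluorescence. EC50 came from Hill-equation fitting.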

Assay [16] concerns the target Tumor necrosis factor (Homo sapiens) (UniProt P01375). The assay can be described thus: qHTS assay to identify small molecules that stimulate Tumor Necrosis Factor-alpha (TNF-alpha) secretion (AID 651757; active = well fitted curve in the direction sought with a large enough effect in the signal ratio; the % refers to the signal ratio; also: 0% is about no effect). Particulars: Human cells, HTRF 665/615 ratio; series mostly up to 92.2 µM. Summed up:
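THP-1 cells (3000/well) exposed to compounds 17 hrs at 37 C. Secreted TNF-alpha detected by HTRF with cryptate- and XL665-labeled anti-TNF-alpha antibodies after 3 hr at room temperature.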

Assay [17] addresses Nuclear receptor ROR-gamma (Homo sapiens) (UniProt P51449). As to the kind of experiment: qHTS assay for small molecule antagonists of the retinoid-related orphan receptor gamma (ROR-gamma) signaling pathway (AID 651802).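 Also: luciferase reporter luminescence driven by ROR response element; % is scaled to controls: 0 for no effect and ±100 for the full control effect; nearly all actives have a fitted effect of over 60% in size.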 Particulars: ROR-gamma antagonist cell reporter assay; series mostly up to 92.2 µM. Summed up: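 CHO cells with TET-inducible ROR-gamma and RORE-luciferase reporter, dosed then doxycycline-induced. After 16 h at 37C, One-Glo luminescence read; decreased signal indicates antagonism.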

Assay [18] can be described thus: Cell Viability - HepG2 (AID 433; calls by dose curve;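 also: potency is read from the fitted curve at half-maximal effect; potency for ATP loss meaning cytotoxicity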). The following applies: qHTS. Summed up: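 HepG2 cells, 1500 per well, treated 40 hr at 37 °C in complete medium; viability from intracellular ATP by CellTiter-Glo luminescence. Normalized to DMSO and 100 uM tamoxifen; AC50 from Hill fit of qHTS concentration-response.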
Assay [19] concerns the target Vitamin D3 receptor (Homo sapiens) (UniProt P11473). As to the kind of experiment: qHTS assay for small molecule agonists of vitamin D receptor signaling (AID 588543; calls by dose curve;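 also: 0% = DMSO basal and 100% = reference agonist control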). Particulars: HEK293T VDR-UAS-bla, beta-lactamase ratio, 16 h; series mostly up to 76.8 µM. Summed up:
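VDR-UAS-bla HEK293T cells, 2000/well, 2% charcoal-stripped FBS; compound titration 16 h at 37 C; CCF4 beta-lactamase ratio read. Normalized to 50 nM 1-alpha,25-dihydroxyvitamin D3 (100%) and DMSO; Hill fit gives EC50, efficacy.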

The target of assay [20] is Glucocorticoid receptor (Homo sapiens) (UniProt P04150). As to the kind of experiment: qHTS assay for small molecule antagonists of glucocorticoid receptor signaling (AID 588533; active = well fitted inhibition curve with a large enough effect in the signal ratio, with a control signal flat, not every such curve was filed as active; the % refers to the signal ratio;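 also: cells stimulated with 2 nM dexamethasone as agonist; % is scaled to controls: 0 for no effect and ±100 for the full control effect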). Particulars: HeLa MMTV-bla, GRE beta-lactamase ratio, antagonist mode, 18 h; series mostly up to 76.8 µM. Summed up:
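Antagonist-mode qHTS: compound titrations added to GRE-bla HeLa cells, then dexamethasone 2 nM final; 18 h, 37 C. CCF4 FRET fluorescence normalized to dexamethasone and DMSO; IC50 from Hill fit.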

Chain of Vitamin D3 receptor (Homo sapiens) (P11473 whole entry, looked up): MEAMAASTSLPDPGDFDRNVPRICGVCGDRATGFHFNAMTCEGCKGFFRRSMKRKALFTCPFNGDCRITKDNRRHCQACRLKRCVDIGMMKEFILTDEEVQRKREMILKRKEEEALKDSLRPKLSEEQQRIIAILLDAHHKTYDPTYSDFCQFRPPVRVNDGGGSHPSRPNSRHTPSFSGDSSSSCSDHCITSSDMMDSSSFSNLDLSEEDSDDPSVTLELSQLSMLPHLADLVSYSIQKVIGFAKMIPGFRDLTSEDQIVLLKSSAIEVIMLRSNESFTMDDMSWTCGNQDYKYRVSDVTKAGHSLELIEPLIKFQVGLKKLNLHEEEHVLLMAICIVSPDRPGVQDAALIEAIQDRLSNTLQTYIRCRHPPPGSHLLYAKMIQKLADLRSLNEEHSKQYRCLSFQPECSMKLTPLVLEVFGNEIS
Chain of Tumor necrosis factor (Homo sapiens) (P01375 whole entry, looked up): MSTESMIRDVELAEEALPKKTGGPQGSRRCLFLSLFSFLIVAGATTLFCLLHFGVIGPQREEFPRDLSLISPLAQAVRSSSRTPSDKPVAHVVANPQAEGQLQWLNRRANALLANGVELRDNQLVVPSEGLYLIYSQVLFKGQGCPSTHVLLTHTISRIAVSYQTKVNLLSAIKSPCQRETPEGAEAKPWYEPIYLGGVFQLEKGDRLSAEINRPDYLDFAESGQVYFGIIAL
Chain of Glucocorticoid receptor (Homo sapiens) (P04150 whole entry, looked up): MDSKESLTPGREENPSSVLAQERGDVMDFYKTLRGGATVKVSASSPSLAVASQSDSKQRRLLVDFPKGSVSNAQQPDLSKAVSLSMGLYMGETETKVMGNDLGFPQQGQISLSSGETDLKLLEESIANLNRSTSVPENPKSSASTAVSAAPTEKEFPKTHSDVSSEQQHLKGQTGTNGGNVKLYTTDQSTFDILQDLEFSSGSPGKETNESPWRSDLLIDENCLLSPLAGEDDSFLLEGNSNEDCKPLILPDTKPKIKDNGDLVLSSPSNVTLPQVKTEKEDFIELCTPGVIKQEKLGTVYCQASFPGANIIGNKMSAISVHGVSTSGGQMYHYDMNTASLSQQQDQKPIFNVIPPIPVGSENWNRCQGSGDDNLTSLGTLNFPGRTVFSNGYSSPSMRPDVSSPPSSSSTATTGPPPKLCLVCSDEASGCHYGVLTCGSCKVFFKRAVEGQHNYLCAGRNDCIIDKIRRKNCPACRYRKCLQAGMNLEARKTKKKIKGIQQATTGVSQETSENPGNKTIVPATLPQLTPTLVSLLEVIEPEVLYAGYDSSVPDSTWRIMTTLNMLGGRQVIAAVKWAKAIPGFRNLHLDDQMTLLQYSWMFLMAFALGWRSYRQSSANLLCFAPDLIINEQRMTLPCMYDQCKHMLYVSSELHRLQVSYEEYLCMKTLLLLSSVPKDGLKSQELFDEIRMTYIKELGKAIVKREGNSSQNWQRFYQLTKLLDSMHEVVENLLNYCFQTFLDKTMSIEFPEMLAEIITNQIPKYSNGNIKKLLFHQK
Chain of Nuclear receptor ROR-gamma (Homo sapiens) (P51449 whole entry, looked up): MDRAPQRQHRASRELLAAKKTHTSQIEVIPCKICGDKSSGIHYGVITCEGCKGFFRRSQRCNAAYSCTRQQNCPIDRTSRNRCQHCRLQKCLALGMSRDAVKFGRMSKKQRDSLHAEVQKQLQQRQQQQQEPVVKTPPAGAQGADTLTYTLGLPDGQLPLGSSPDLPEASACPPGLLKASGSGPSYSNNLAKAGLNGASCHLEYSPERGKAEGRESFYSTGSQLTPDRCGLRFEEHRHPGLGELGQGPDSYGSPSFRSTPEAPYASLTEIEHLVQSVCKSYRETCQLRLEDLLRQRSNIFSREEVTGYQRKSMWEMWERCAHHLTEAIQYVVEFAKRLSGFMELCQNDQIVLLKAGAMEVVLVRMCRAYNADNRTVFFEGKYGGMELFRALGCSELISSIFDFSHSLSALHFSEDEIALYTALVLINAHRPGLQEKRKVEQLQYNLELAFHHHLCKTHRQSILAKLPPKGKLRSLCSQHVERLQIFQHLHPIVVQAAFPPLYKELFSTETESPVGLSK
Chain of Peroxisome proliferator-activated receptor delta (Homo sapiens) (Q03181 whole entry, looked up): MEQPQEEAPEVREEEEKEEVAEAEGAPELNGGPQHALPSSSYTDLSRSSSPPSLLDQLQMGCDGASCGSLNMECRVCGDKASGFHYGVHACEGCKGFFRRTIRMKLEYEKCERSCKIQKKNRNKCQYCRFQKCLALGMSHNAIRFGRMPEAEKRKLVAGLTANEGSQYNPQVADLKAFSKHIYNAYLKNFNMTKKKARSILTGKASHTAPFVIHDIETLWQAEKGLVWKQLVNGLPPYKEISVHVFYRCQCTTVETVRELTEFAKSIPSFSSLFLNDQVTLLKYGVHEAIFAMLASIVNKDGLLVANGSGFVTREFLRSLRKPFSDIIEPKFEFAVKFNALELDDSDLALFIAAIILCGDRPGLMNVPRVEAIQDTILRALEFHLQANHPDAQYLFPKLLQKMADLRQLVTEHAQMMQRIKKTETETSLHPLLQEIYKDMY
Chain of Estrogen receptor (Homo sapiens) (P03372 whole entry, looked up): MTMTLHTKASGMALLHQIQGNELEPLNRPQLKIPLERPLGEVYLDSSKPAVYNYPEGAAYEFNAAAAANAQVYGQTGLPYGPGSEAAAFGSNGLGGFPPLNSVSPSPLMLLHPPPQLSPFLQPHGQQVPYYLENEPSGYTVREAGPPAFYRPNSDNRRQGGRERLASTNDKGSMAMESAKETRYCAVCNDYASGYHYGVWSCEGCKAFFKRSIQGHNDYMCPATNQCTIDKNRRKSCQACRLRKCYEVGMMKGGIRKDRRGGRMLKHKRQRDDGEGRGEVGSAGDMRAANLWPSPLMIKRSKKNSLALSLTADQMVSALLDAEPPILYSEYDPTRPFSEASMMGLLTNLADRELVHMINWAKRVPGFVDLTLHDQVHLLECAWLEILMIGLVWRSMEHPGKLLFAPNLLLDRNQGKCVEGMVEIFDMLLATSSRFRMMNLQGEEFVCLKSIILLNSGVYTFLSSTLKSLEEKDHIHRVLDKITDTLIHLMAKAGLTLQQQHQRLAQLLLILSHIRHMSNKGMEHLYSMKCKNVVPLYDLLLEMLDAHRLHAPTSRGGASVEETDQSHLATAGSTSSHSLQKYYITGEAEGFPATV
Chain of Bile acid receptor (Homo sapiens) (Q96RI1 whole entry, looked up): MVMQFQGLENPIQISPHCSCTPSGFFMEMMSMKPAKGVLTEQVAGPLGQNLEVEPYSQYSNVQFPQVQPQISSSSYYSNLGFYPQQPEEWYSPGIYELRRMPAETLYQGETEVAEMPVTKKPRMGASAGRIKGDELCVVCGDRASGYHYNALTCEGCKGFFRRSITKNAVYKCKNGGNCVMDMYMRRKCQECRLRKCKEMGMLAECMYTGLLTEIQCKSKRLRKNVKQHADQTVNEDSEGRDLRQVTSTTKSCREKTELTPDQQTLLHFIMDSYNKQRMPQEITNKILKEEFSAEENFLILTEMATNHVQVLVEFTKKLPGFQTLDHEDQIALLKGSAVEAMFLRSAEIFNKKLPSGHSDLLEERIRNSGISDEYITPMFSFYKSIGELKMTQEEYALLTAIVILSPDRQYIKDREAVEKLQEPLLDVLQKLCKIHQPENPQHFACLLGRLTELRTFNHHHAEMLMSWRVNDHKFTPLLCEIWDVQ
Chain of Peroxisome proliferator-activated receptor gamma (Homo sapiens) (P37231 whole entry, looked up): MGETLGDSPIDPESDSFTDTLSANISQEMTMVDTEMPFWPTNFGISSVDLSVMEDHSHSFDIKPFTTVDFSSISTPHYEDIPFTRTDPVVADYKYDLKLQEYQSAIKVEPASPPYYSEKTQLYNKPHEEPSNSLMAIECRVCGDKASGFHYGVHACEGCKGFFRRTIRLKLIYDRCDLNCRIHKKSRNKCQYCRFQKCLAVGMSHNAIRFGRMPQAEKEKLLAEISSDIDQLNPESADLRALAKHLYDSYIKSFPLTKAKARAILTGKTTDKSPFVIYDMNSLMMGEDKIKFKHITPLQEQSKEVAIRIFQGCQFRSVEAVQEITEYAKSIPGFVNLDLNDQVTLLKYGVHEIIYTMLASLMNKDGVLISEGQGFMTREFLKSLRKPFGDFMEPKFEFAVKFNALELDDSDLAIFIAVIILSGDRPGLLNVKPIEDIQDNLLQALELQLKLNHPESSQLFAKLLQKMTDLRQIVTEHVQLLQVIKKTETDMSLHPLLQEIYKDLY

In the case of `CCCCOC(C)=O`, the Potency in [1] is > 92 µM (inactive). Besides, the Potency result in [2], in [3], in assay [4], in assay [5], in assay [10] and in [11] was “inactive” in each case. Also, in assay [13], the Potency result was “inactive”. The activation in assay [6] is 1.21% (inactive); in assay [12], -1.17% (inactive). For the same molecule, the max response in assay [7] amounted to 21.2%. Further, the result in assay [8] and in [9] was inactive.
As for `ClC(Cl)Br`, in assay [1], the Potency is > 92 µM (inactive). For the same molecule, the Potency entry in assay [14], in assay [3], in [5], in assay [10], in assay [13] and in [17] was “inactive” in each case. The figures for the activation in [15] and in assay [12] were -5.41% (inactive) and -1.16% (inactive), respectively. Moreover, the max response in assay [7] is -6.86%. Also, the result in [8], in assay [9] and in assay [16] was inactive.
With `CCN(N=O)C(N)=O`, in assay [18], the Potency was > 92 µM (inactive). Moreover, the Potency result in assay [2], in assay [14], in [3], in [4], in assay [5] and in [10] was “inactive” throughout. Further, the Potency result in assay [13] and in [17] was “inactive” throughout. The figures for the activation in [6], in assay [15] and in assay [12] were -1.35% (inactive), -3.98% (inactive) and -1.14% (inactive), respectively. Besides, the max response in assay [7] is -10.7%. Moreover, the outcome in [8], in [9], in assay [19] and in assay [16] was inactive.
With `CCCCCCCCCCCOC(=O)c1ccccc1C(=O)OCCCCCCCCCCC`, the Potency in [1] is > 92 µM (inactive). Moreover, the Potency result in assay [2], in [3], in assay [5], in [10], in [11] and in assay [13] was “inactive” throughout. Moreover, in assay [17], the Potency result is “inactive”. For the same molecule, the activation in [15] is 3.4% (inactive); in assay [12] it was -0.4% (inactive). Further, the result in [20], in assay [8], in [9], in assay [19] and in [16] was inactive. In addition, the max response in [7] is -38.8%.
For `O=C(O)C(Br)Br`, the Potency in [18] was > 92 µM (inactive). The Potency result in assay [2], in [14], in [4], in assay [5], in assay [10] and in assay [13] was “inactive” in each case. In addition, in assay [17], the Potency result is “inactive”. In addition, the activation in [6] was -1.44% (inactive); in assay [12], -1.25% (inactive).
In the case of `Cc1ccc(N=C=O)cc1N=C=O`, the Potency in [1] is > 92 µM (inactive). Besides, the Potency entry in assay [14], in [3], in assay [4], in [10] and in assay [17] was “inactive” each time. Besides, the activation in assay [15] was 4.9% (inactive) and -2.62% (inactive); in [12], 0.173% (inactive) and 0.839% (inactive). For the same molecule, the outcome in [20], in assay [9] and in [19] was inactive.
Consider `Oc1cc(Cl)ccc1Cl`, for which, in [1], the Potency is > 92 µM (inactive). Moreover, the Potency entry in [2], in assay [3], in [4], in [10], in assay [11] and in assay [13] was “inactive” each time. Further, the Potency entry in assay [17] was “inactive”. The activation in assay [15] is 0.0862% (inactive) and 2.52% (inactive); in [12], -0.753% (inactive) and -0.792% (inactive). Moreover, the result in [20], in [8], in assay [9], in assay [19] and in [16] was inactive. Besides, the max response in [7] was 32.2% and -9.59%.
